# ATXN2 expr inh: inhibitors of ATXN2 expression. HEK-293 ATXN2-luciferase reporter, luminescence, 24 h. Potency, µM (doses to about 57 µM), hits mostly inhibitors. 0.72% of 360,000 active; note: nearly all actives have a fitted effect of over 55% in size
#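 ATXN2-luciferase reporter cells (luciferase flanked by upstream and downstream ATXN2 gene portions) were treated 24 h at 37 °C with compounds at up to 57 uM. SteadyGlo luminescence gave expression; GF-AFC fluorescence gave viability.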
# S2 tox: viability counter-screen for ATXN expression inhibitors; S2 cells (HEK-293 line with an ATXN2-luciferase reporter) viability, CellTiter-Fluor protease fluorescence, 24 h; Potency, µM (highest dose often 56.7 µM), usual class: cytotoxic; 0.49% of 400,000 active; AID 651635; note: nearly all actives have a fitted effect of over 40% in size
# HepG2 tox: counter-screen for TGF-b inhibitors: cytotoxicity in HepG2 cells; HepG2 CAGA-GFP viability, ATP luminescence, 18 h; Potency, µM (titrated, usually from 46.1 µM), hits mostly cytotoxic; 0.76% of 410,000 active
#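 HepG2 CAGA-GFP cells (1000/well, DMEM with 1% FBS) received compound, then TGF-beta at 500 pg/mL final, and were incubated 18 hours at 37 degrees C. Viability was read by CellTiter-Glo luminescence. Media-only wells were set as complete cell-killing and DMSO as no toxicity.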
# Apoferritin bind: candidate novel general anesthetic via apoferritin binding | 0.074% of 350,000 active | P02791 | Potency, µM (series often up to 77.5 µM), usual class: inhibitors | apoferritin/1-aminoanthracene competitive binding, fluorescence; note: nearly all actives have a fitted effect of over 20% in size
# Target sequence (P02791 2-175 limits assumed): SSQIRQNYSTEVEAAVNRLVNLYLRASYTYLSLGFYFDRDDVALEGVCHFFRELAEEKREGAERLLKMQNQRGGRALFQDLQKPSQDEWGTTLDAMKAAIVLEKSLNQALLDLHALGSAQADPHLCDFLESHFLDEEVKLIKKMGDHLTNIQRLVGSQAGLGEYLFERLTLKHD
#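 Steps: apoferritin (10 uM) was premixed with half-saturated 1-AMA in PBS, compounds were pin-transferred, plates stood 10 min at room temperature, fluorescence was read at 380/535 nm, and curves were fitted with a Hill equation.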
# TGFb inhibitor: inhibitors of TGF-b signaling; HepG2 CAGA-GFP TGF-b/SMAD3 reporter, GFP fluorescence, 18 h; TGF-beta stimulated, 500 pg/mL final; Potency, µM (series often up to 46.1 µM), usual class: inhibitors; 1.2% of 410,000 active; note: nearly all actives have a fitted effect of over 65% in size
#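 Smad-responsive CAGA-GFP expression was quantified in HEPG2 cells exposed to compounds and 500 pg/mL final TGF-beta for 18 h at 37 degrees C; unstimulated wells defined full inhibition.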
# A number is an active result; 0 = inactive; ? = inconclusive; - = not tested or not shown; ! = not confirmed by another sample; [ ] = another dose, or the depositor's remark. Compounds with a hit are over-represented: about 2.4% of the library has one in this group of screens. Calls come from the whole dose curve; as a rule, active = well fitted curve in the direction sought with a large enough effect; inconclusive = small, poorly fitted or top-dose-only effect, or another doubt; inactive = no such curve, though single readings can be large; an effect the other way counts as inactive or inconclusive.
SMILES,ATXN2 expr inh,S2 tox,HepG2 tox,Apoferritin bind,TGFb inhibitor
O=S(=O)(c1ccccc1F)N1CCN(Cc2cc3c(cc2O)OCO3)CC1,-,0,4µM,-,0
Cc1ccc2nc(N(CCCN(C)C)C(=O)c3ccc(Br)s3)sc2c1,?,22µM!,13µM!,?,?
CC(C)Cc1ccc(C(C)/C=C2/CCC(CN3CCCCC3)C2=O)cc1 (stereo not given),?,-,0,-,16µM
O=C(OCc1cn([C@@H]2CN(CC3CCCCC3)[C@@H](c3ccccc3)C[C@H]2O)nn1)c1ccccc1,?,25µM,0,-,0
C[N+](C)(C)c1ccc(/C=C/c2ccnc3ccccc23)cc1,-,-,0,-,?
CN(C)CC[C@H](CSc1ccccc1)Nc1ccc(S(=O)(=O)NC(=O)c2ccc(N3CCN(Cc4ccccc4-c4ccc(Cl)cc4)CC3)cc2)cc1[N+](=O)[O-],0,-,-,-,-
O=c1c2ccccc2sn1-c1ccccc1,?,-,0,?,16µM
CC(C)OCCCN1C(=O)c2[nH]nc(-c3ccccc3O)c2C1c1cccc(OCc2ccccc2)c1 (stereo not given),-,-,16µM,0,?
O=c1oc2ccccc2c(NC2CCCCC2)c1NS(=O)(=O)c1ccc(F)cc1,0,0,0,0,0
CCN(C(=O)Cn1ncc2c(=O)oc3ccccc3c21)c1ccccc1F,0,0,0,0,0
COc1cccc(NC(=O)Nc2nc(-c3ccc(OC)c(OC)c3)cs2)c1,3.2µM,8.9µM,16µM,0,11µM
CC(C(=O)c1ccccc1)[n+]1ccc(Cl)c2ccc(Cl)cc21 (stereo not given),-,-,0,-,0
OC(c1cc(C(F)(F)F)nc2c(C(F)(F)F)cccc12)C1CCCCN1 (stereo not given),?,-,0,0,?
COc1cc2c(cc1OC)C(Nc1ccccc1)=NC(C)(C)C2,0,0,0,0,0
Cc1cccc(C2CC(c3ccccc3)=NN2c2ccc(S(N)(=O)=O)cc2)c1 (stereo not given),?,0,11µM,-,?
CCOC(=O)c1[nH]c2ccc(OC)cc2c1NC(=S)N1CCN(c2ccc(F)cc2)CC1,0,0,0,0,0
CN(C)CCCN(C(=O)c1cc(-c2cccs2)nc2ccccc12)c1nc2c(F)cccc2s1,0,0,0,0,?
COC(=O)C1=C(C)N(Cc2ccccc2)C(=NCc2ccccc2)N[C@H]1c1cccc(C(F)(F)F)c1,?,-,14µM,-,?
O=C(NCCCN1CCCCC1)c1ccc2c(c1)sc1nc(-c3ccc(F)cc3)cn12,?,0,0,0,?
CC(C)(C)C1CCC(OCC(O)CN2CCN(Cc3ccccc3)CC2)CC1 (stereo not given),0,?,11µM,0,?
NCC12CC3CC(C1)CC(c1ccc(Br)cc1)(C3)C2,-,-,13µM,0,?
CCC1CCCCN1S(=O)(=O)c1cc(C(=O)Nc2ccc(C)c(F)c2)ccc1F (stereo not given),-,-,0,0,11µM
CS(=O)(=O)c1ccc(-c2ccc3c(c2)CC(CNC(=O)C2(N4CCOCC4)CCCCC2)O3)cc1 (stereo not given),-,0,-,-,-
CCN1CCN(S(=O)(=O)c2ccc(Cl)c(C(=O)Nc3ccc(OC(F)F)cc3)c2)CC1,0,0,8.9µM,0,0
CN(C)CCNC(=O)c1cccc2ccc(-c3ccc(-c4ccccc4)cc3)nc12,0,27µM,0,-,0
SMILES,ATXN2 expr inh,S2 tox,HepG2 tox,Apoferritin bind,TGFb inhibitor
COc1cc(C)c(CN2C[C@H](Sc3nc4ccccc4[nH]3)C[C@H]2C(=O)N(C)C)cc1C,-,0,-,-,-
COc1cc2c3nnc(-c4ccc(F)cc4)c-3cn(Cc3ccc(C)cc3)c2cc1OC,18µM,0,11µM,0,0
Cc1ccc(-c2n[nH]c(=S)nc2-c2ccc(C)cc2)cc1,-,0,0,0,0
NC(c1csc(NC(=O)c2cccc(OC(F)(F)F)c2)n1)c1ccccc1Cl (stereo not given),32µM,?,0,-,11µM
COC(=O)C/C=C\[C@H](C)[C@H](CO)NS(=O)(=O)c1ccc(C)cc1,-,-,-,0[15.3 µM],-
CCc1ccc(C(c2ccccc2)c2c(C)[nH]c3ccccc23)s1 (stereo not given),?,-,0,0,?
CCOC(=O)c1ccc2ncc(-c3ccccc3)nc2c1,0,0,2.51µM,0,0
FC(F)(F)c1cc(CCN2CCNC[C@H]2Cc2cccc3ccccc23)cc(C(F)(F)F)c1,?,40µM,0,-,?
COc1cccc(CCc2ccccc2OCC[C@@H]2C[C@@H](O)CN2C)c1,-,-,-,0,-
CC1=C(C(=O)OC(C)C)C(c2cccs2)NC(=O)N1 (stereo not given),0,0,0,0,0
CC12C=C(/C=C/c3ccc(F)cc3)C(C)(C1)C(c1ccc(F)cc1)CC2=O (stereo not given),-,-,-,0[15.3 µM],-
Cc1ccccc1CN1[C@H]2CCCC[C@@H]2OCCS1(=O)=O,-,-,0,-,0
Cc1nc2c(OCc3ccc(C(F)(F)F)cc3)cccn2c1N(C)CC1CC1,35µM,22µM,10µM,-,11µM
CC(=O)c1cc(C(=O)Nc2cccc(C)c2)c2ccccn12,-,-,0,0,0
CCCCC(CCCCl)C(=O)Nc1ccccc1 (stereo not given),0[11.3 µM],0,0,0,0
Cc1ccc(S(=O)(=O)N(C)Cc2ccc(C(=O)N/N=C/c3ccc(OC(F)F)cc3)cc2)cc1,?,11µM,0,0,?
O=C(Nc1cc2c(cc1C(=O)c1ccc(Br)cc1)OCCO2)c1ccc(Cl)cc1,-,-,0,0,0
c1ccc(COc2ncnc3c2ncn3CCCNC2CCN(Cc3ccccc3)CC2)cc1,25µM,-,16µM,-,14µM
C=CCSc1nc2ccccc2n1C(=O)/C=C/c1ccc(OC)c(OC)c1,14µM,10µM,0,0,0
COc1cc2ccccc2cc1C(=O)N1CCN(c2nc3c(F)cc(F)cc3s2)CC1,?,0,0,0,7.1µM
Cc1[nH]c2ccccc2c(=O)c1C(=O)/C=C/c1ccccc1,11µM,14µM,0,0,?
Cc1cccc2sc(N(CCN(C)C)C(=O)C3CCN(S(=O)(=O)c4cccs4)CC3)nc12,0,0,0,-,0
O=C(O)CCC(=O)NNc1nc2ccccc2nc1-c1ccccc1,-,0,0,0,0
COc1ccc2c(C(=O)CCl)c[nH]c2c1,0,0,6.3µM,0,14µM
O=C(Nc1ccn(CCCNCCN2CCOCC2)c(=O)n1)OCc1ccccc1,0,0,0,-,0
SMILES,ATXN2 expr inh,S2 tox,HepG2 tox,Apoferritin bind,TGFb inhibitor
Cc1cc(C)nc(S[C@H]2C[C@@H](C(=O)N3CCN(c4ccccc4F)CC3)N(Cc3ccccc3F)C2)n1,-,0,-,-,-
COc1ccc(C(=O)NN/C=C/C(=O)c2ccc(Br)cc2)cc1,-,?,0,-,?
Cc1cc(N2CCOCC2)ccc1/C=C\[N+](=O)[O-],?,?,18µM,0,11µM
C=CCC[C@H](Cc1ccc(F)cc1)C(=O)OC[C@@H](Cc1c[nH]c2ccccc12)NC(=O)[C@@H](CC=C)CC(=O)N[C@@H](CO)Cc1ccccc1,?,13µM,0,-,10µM
Cc1sc(NC(=O)c2ccco2)c(C(c2ccc(F)cc2)N2CCN(C)CC2)c1C (stereo not given),0[11.3 µM],0,11µM,0,16µM
COc1ccc(NC(=O)CS(=O)c2cccc(C(F)(F)F)c2)cc1 (stereo not given),0,0,0,0,0
COc1cccc(/C=N/NC(=O)c2ccc3nc[nH]c3c2)c1O,0,0,0,0,0
